In the library only some 21% were active in any assay of this set; here they are far more common.
RORgamma inh: inhibitors of mouse ROR gamma transcriptional activity | P51450 | hit rate 5.4% among 310,000 | Drosophila S2 Gal4-RORgamma UAS-luciferase reporter, 20 h | Potency, µM (highest dose often 53.6 µM), for inactives: at the highest dose activity change, negative = inhibition, actives largely listed as inhibitors; further: potency means the concentration at half of the fitted maximal effect; nearly all actives have a fitted effect of over 60% in size
Target sequence (P51450 whole entry, looked up, the tested form may be a part): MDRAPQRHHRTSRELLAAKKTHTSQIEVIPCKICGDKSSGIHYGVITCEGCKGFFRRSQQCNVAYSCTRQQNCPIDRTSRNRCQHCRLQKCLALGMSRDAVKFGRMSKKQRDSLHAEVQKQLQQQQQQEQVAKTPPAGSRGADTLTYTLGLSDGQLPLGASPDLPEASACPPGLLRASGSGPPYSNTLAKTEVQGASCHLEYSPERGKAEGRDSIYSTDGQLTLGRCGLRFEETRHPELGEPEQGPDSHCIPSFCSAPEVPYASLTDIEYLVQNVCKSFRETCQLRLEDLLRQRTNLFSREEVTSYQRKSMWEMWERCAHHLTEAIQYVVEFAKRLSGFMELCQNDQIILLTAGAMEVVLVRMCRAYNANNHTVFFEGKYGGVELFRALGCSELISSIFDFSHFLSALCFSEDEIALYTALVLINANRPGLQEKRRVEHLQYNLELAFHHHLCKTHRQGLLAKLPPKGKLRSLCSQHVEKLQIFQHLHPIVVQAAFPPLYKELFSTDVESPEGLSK
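Luciferase reporter read in Schneider cells carrying Gal4-RORγ (mouse) and UAS-Photinus luciferase; cells given compound 1 h before 700 uM copper sulfate induction, then incubated 20 h at ambient temperature.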
IL1B secr inh: inflammasome signaling inhibition, IL-1 beta readout; THP-1 LPS/ATP IL-1B secretion, AlphaLISA, 16 h; stronger effect = lower value; activity change, % at 57.5 µM; hit rate 4.7% among 360,000; AID 743279; in the data active means activity change below about -50%; inconclusive means mostly about -30% to -49%
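THP-1 cells pretreated 1 hr with compounds (up to 57.5 uM final), then stimulated with LPS (250 ng/mL final) plus ATP (1.25 mM final); secreted IL-1B measured by AlphaLISA after 16 hr, decreased signal indicating inhibition.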
ELG1 repair inh: inhibitors of ELG1-dependent DNA repair in HEK293T cells. HEK293T ELG1-luciferase reporter, luminescence, 16 h; DNA damage induced by 5-fluorouridine. Potency, µM (series often up to 46.1 µM), for the others: at the top dose activity change, negative = inhibition, most hits filed as inhibitors. hit rate 2.3% among 330,000. AID 504467; further: potency means the concentration at half of the fitted maximal effect; nearly all actives have a fitted effect of over 55% in size
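5-Fluorouridine DNA damage + compound/DMSO, 2,000 cells/well, 16 h, 37 °C/5% CO2. ONE-Glo, 30 min RT, luminescence. Readout = decrease in reporter signal.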
VP16 counter: counter-screen for ROR gamma inhibitors: Gal4-VP16 reporter. hit rate 3.5% among 310,000. Drosophila S2 Gal4-VP16 UAS-luciferase, luminescence, 20 h. AID 2546. Potency, µM (series often up to 53.6 µM), without a hit: at the highest dose activity, negative = inhibition, actives largely listed as inhibitors;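 further: Gal4-VP16 expression switched on by copper sulfate through the metallothionein promoter; potency means the concentration at half of the fitted maximal effect; nearly all actives have a fitted effect of over 50% in size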
TDP1 cell CPT: DT40-hTDP1 cell growth loss with CPT; chicken DT40 Tdp1-/-;hTDP1 cells + 20 nM CPT, ATP luminescence, 48 h; Potency, µM (titrated, usually from 46.2 µM), without a hit: top-dose activity change, negative = growth inhibition, hits mostly inhibitors; hit rate 12% among 420,000; further: potency means the concentration at half of the fitted maximal effect; nearly all actives have a fitted effect of over 55% in size
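Chicken DT40 Tdp1-/- cells complemented with human TDP1, 400 cells/well, exposed to compounds plus 20 nM camptothecin for at least 48 h at 37 C; viability read as ATP content by CellTiter-Glo luminescence.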
TDP1 cell noCPT: qHTS for Inhibitors of human tyrosyl-DNA phosphodiesterase 1 (TDP1): qHTS in cells in absence of CPT; DT40 Tdp1-/- hTDP1 cells, no CPT, ATP luminescence, 48 h; Potency, µM (series often up to 46.2 µM), for inactives: top-dose activity change, negative = growth inhibition, hits mostly inhibitors; hit rate 15% among 420,000; AID 686978, 2013; further: potency means the concentration at half of the fitted maximal effect; nearly all actives have a fitted effect of over 55% in size
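Chicken DT40 Tdp1-/- cells complemented with human TDP1, screened without camptothecin (DMSO vehicle only), 400 cells/well. Compounds pin-transferred, cells incubated at 37 °C for at least 48 hr. Growth read as ATP-dependent luminescence (CellTiter-Glo, 30 min at RT).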
* = called active by the depositor; ? = inconclusive; nt = not tested or not shown. Unless noted, the call rests on the fitted dose curve; in most records, active means well fitted curve in the direction sought with a large enough effect; inconclusive means small, poorly fitted or top-dose-only effect, or another doubt; inactive means no such curve, though single readings can be large; an effect the other way counts as inactive or inconclusive. On the % scale 0 is the no-effect control and ±100 the full control effect.

SMILES | RORgamma inh | IL1B secr inh | ELG1 repair inh | VP16 counter | TDP1 cell CPT | TDP1 cell noCPT
COCCN(C(=O)c1ccc(C)c(S(=O)(=O)N2CCOCC2)c1)c1c(N)n(CC(C)C)c(=O)[nH]c1=O | nt | 9 | nt | nt | -13% | 1%
CCCCC(=O)Nc1cc2nn(-c3ccc(OCC)cc3)nc2cc1C | nt | nt | nt | nt | -2% | -23%
COc1ccccc1NS(=O)(=O)c1cccc(NC(=O)c2cc3ccccc3oc2=O)c1 | -19% | 22 | ? | -2% | ? | 18µM*
CCOC(=O)CC(=O)CSc1nc2c(sc(=S)n2-c2ccc(OCC)cc2)c(=O)[nH]1 | 179% | -53* | -7% | -4% | -11% | ?
O=c1cc(-c2ccccc2)cc(-c2ccccc2)n1O | nt | 120 | ? | nt | 21µM* | 16µM*
Cc1c(NC(=O)c2ccc(NS(=O)(=O)c3ccccc3)cc2)c(=O)n(-c2ccccc2)n1C | nt | 0 | -15% | nt | -18% | -8%
O=C(NCCN1CCN(c2ccccc2F)CC1)c1cccn2c(=O)c3ccccc3nc12 | -25% | 8 | ? | 4% | ? | 16µM*
CCOC(=O)CC1(C)Oc2ccccc2N1S(=O)(=O)c1ccc(C)cc1 (stereo not drawn) | nt | 0 | nt | nt | 21µM* | ?
COc1ccc(SC[C@H](Cc2ccccc2)N2CC[C@@H](O)CCC2=O)cc1 | nt | 14 | 14% | nt | ? | ?
Cc1ccccc1C(=O)N1CCC(C(=O)N2CCN(c3ncccn3)CC2)CC1 | nt | 34 | -3% | nt | 2% | 13%
CC(C)C(NS(=O)(=O)c1ccc2c(c1)oc(=O)n2C)C(=O)NCCc1ccccc1 (stereo not drawn) | nt | nt | nt | nt | -11% | -5%
CCOc1ccc(CCNC(=O)C2CCCN(c3ncnc4c3nc3n4CCCCC3)C2)cc1 (stereo not drawn) | 0% | -12 | ? | 26% | ? | 23µM*
COc1cccc(CN2CCN(C(=O)[C@H]3O[C@@H](n4cnc5c(N)ncnc54)[C@H](O)[C@@H]3O)CC2=O)c1 | nt | -26 | nt | nt | 13% | 1%
Cc1nc2c(sc3nc(N4CCOCC4)c4c(c32)CC(C)(C)OC4)c(-c2ccccc2)c1C(=O)O | 33% | -10 | 3.7µM* | 2% | 26µM* | ?
CCOc1ccc(CCN2C(=O)C(=O)N([C@@H](CC(C)C)CN3CCC[C@@H]3CN3C(=O)C(=O)NC[C@@H]3CC(C)C)C[C@@H]2Cc2ccccc2)cc1 | nt | 0 | nt | nt | ? | ?
CCCNc1ccc(S(=O)(=O)N(CC)CC)cn1 | 41% | 3 | 21% | -18% | 16µM* | -90%
CCc1c(-c2ccccc2)nc2ccccc2c1C(=O)NCCc1ccccc1 | nt | nt | nt | nt | ? | 23µM*
CCc1ccc(CNC(=O)c2ccc(NC(=O)C3=CSCCO3)cc2)cc1 | ? | -11 | 15% | -16% | -2% | -2%
CN(C)c1nc(/C=C(\C#N)C(N)=O)c(Cl)n1-c1ccc(F)cc1 | -45% | -98* | -1% | ? | 16µM* | 21µM*
COC(=O)c1c(NC(=O)CC2SC(N)=NC2=O)sc2c1CCC(C(C)(C)C)C2 (stereo not drawn) | ? | -53* | -3% | -26% | ? | ?
CCOC(=O)C1=CN(Cc2ccco2)S(=O)(=O)NC1c1ccc(Br)cc1F (stereo not drawn) | nt | 7 | 1% | nt | -22% | ?
CC(=O)N1CCc2cc(NC(=O)C3(C)CCN3CCc3ccccc3)ccc21 (stereo not drawn) | nt | -6 | nt | nt | 21µM* | 21µM*
COc1cc(/C=C/c2ccc3cccc([N+](=O)[O-])c3n2)ccc1OCC(=O)O | 9% | 0 | 15% | -19% | -5% | 7%
O=[N+]([O-])c1cccc(NC(=S)N2CCCC2)c1 | -3% | 18 | 12% | 5% | -17% | 20%
CCCOc1ccc(C2C(=O)N(C3CCCCC3)CC(=O)N2CCC)cc1OC (stereo not drawn) | 6% | -15 | 13% | 0% | ? | ?
O=C(O)c1ccc(N2C(=O)c3cccc4c(C(=O)O)ccc(c34)C2=O)cc1 | -7% | 22 | 7% | -8% | -3% | -17%
C/C(Cn1nc([N+](=O)[O-])cc1C)=N\NC(=O)c1cccc(Br)c1 | 13µM* | -8 | -15% | ? | -1% | -11%
O=C(N/N=C/c1ccccn1)c1cc(-c2ccc3ccccc3c2)n[nH]1 | 16µM* | 34 | ? | 16µM* | ? | ?
CCOC(=O)c1noc2c1CCC2 | nt | 2 | nt | nt | 22% | 14%
